The panel holds about 83,000 compounds, 20% with a hit somewhere; the sample as a whole holds those more often.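 Values shown are percent growth following 48 h exposure of cells in 96-well plates to a single concentration of compound; below 10 was considered active.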 Values without a mark were called inactive. Activity calls are given as the source filed them.

This is an account of results in PubChem BioAssay (NCI).

The test system of the first experiment is OVCAR-3 ovarian. Briefly: NCI-60 one-dose screen, 48 h (100 = growth as untreated, 0 = no growth, -100 = all killed). The settings on record: 10 µM unless noted.
As for `Nc1cc2nc3ccccc3sc-2cc1=O`, the growth is 65.2%.

Consider `C#Cc1nc(Nc2cc(C)[nH]n2)c2ccccc2n1`, for which the growth was -71% (active).

Take `CCOC(=O)c1nc(Nc2cc(C)[nH]n2)c2ccccc2n1`: the growth is 97.7%.

Turning to `O=C(/C=C/c1ccc(Cl)cc1)/C=C/c1cc2ccccc2[nH]c1=O`, the growth is 15.9%.

As to `CCOC(=O)c1ccc2c(c1)nc(/C=C/c1ccc(Cl)cc1)n2-c1cc(C(C)(C)C)[nH]n1`, the growth was 22.2%.

On to `CC(=O)OCC(=O)C1CCC=CC1OC(C)=O` (stereo not drawn), for which the growth is 107%.

Consider `COc1cc(C2CC(=O)c3c(C)nn(-c4nc5ccccc5[nH]4)c3C2)cc(OC)c1OC` (stereo not drawn), for which the growth was 67.2%.

As to `CC1(C)OCC2OC3(C(=O)O)OC(C)(C)OC3C2O1` (stereo not drawn), the growth was 99.2%.

`COc1ccc(C(=O)c2sc3nc(-c4ccccc4OC)ccc3c2N)cc1OC`: the growth was 68.9%.

For `COc1ccc(C(=O)c2sc3nc4c(cc3c2N)CCCC4)cc1OC`, the growth was 20.6%.

Turning to `Cc1ccc2c(NCCCN(C)C)c3c(C)nn(C)c3nc2c1`, the growth is 49.3%.

`Cc1ccc(NC(=O)c2sc3nc4c(cc3c2N)C(=O)CCC4)cc1C`: the growth was -10.2% (active).

For `Cc1ccn2c(-c3csc(Nc4cccc(O)c4)n3)c(C)nc2c1`, the growth was -14% (active).

In the case of `NC(CC(=O)O)C(=O)OCc1ccccc1` (stereo not drawn), the growth was 110%.

In the case of `O=C1Nc2ccc(Br)cc2C12CC(c1ccccc1)=NN2` (stereo not drawn), the growth is 24.1%.

Turning to `Cc1cc(Nc2nc(N3CCNCC3)nc3ccccc23)n[nH]1`, the growth is 100%.

Regarding `CCc1ccccc1NC(=O)c1sc2nc3c(cc2c1N)C(=O)CCC3`, the growth is -12.7% (active).

Regarding `CCOC(=O)N1CCN(c2nc(Nc3cc(C)[nH]n3)c3ccccc3n2)CC1`, the growth is 55.3%.

In the case of `COc1c(Cl)cc(Cl)cc1Cl`, the growth was 109%.

As to `Cc1cc(Nc2nc(N3CCOCC3)nc3ccccc23)n[nH]1`, the growth was 58.6%.

On to `COc1ccc(C2CC(=O)Nc3c2c(C)nn3-c2nc3ccccc3[nH]2)cc1` (stereo not drawn), for which the growth is 18.3%.

For the compound `COc1cc(-c2cc(-c3nc4ccc(Cl)cc4[nH]3)[nH]n2)cc(OC)c1OC`, the growth was 57.8%.

`Cc1noc(C)c1-c1cc(O)cc(C(O)c2ccccc2)c1` (stereo not drawn): the growth is 46.7%.

As to `COc1ccc(-c2nc(Nc3cc(C)[nH]n3)c3ccccc3n2)cc1`, the growth was 52.2%.

Regarding `Cc1cc(Nc2nc(-c3cccnc3)nc3ccccc23)n[nH]1`, the growth is 59%.

On to `CC#Cc1nc2ccccc2c(=O)[nH]1`, for which the growth was 4.22% (active).

`O=C(Nc1ccc(F)cc1)Nc1ccc(CCO)cc1`: the growth is 117%.

In the case of `CCCCNC(=O)NS(=O)(=O)c1ccc(N2N=C(c3cc(C)ccc3C)CC2c2cc(OC)c(OC)c(OC)c2)cc1` (stereo not drawn), the growth was 53.3%.

Take `COc1cc(C2C(C(=O)c3cccs3)=C(O)C(=O)N2CCN2CCOCC2)cc(OC)c1OC` (stereo not drawn): the growth was 102%.

`NCc1cn2cc(Cl)sc2n1`: the growth is 114%.

Take `CCCCCCCCCCCCN1CCCC(C)C1` (stereo not drawn): the growth was 93.3%.

As to `O=c1c2cccc3c(Nc4ccccn4)ccc(c32)c2nc3ccccc3n12`, the growth is 70%.

Turning to `Cc1ccc(S(=O)(=O)N(CCc2ccc(Cl)cc2)S(=O)(=O)c2ccc(C)cc2)cc1`, the growth is 95%.

`O=C(N/N=C/c1ccc(O)cc1O)c1cccnc1`: the growth is 19.8%.

With `CNC(=S)N/N=C/CSC/C=N/NC(=S)NC`, the growth is 32.3%.

For the compound `COc1ccc(-c2c(C)noc2-c2ccc(O)cc2O)cc1`, the growth was 80.5%.

The next experiment relates to HS 578T breast. The experiment is described as above. Particulars: 10 µM unless noted.
Regarding `Nc1cc2nc3ccccc3sc-2cc1=O`, the growth was 85.1%.

With `C#Cc1nc(Nc2cc(C)[nH]n2)c2ccccc2n1`, the growth was -1.95% (active).

As to `CCOC(=O)c1nc(Nc2cc(C)[nH]n2)c2ccccc2n1`, the growth was 71.4%.

In the case of `O=C(/C=C/c1ccc(Cl)cc1)/C=C/c1cc2ccccc2[nH]c1=O`, the growth is 91.2%.

With `CCOC(=O)c1ccc2c(c1)nc(/C=C/c1ccc(Cl)cc1)n2-c1cc(C(C)(C)C)[nH]n1`, the growth was 51.3%.

Take `CC(=O)OCC(=O)C1CCC=CC1OC(C)=O` (stereo not drawn): the growth was 110%.

In the case of `COc1cc(C2CC(=O)c3c(C)nn(-c4nc5ccccc5[nH]4)c3C2)cc(OC)c1OC` (stereo not drawn), the growth was 43.1%.

For the compound `CC1(C)OCC2OC3(C(=O)O)OC(C)(C)OC3C2O1` (stereo not drawn), the growth was 102%.

Consider `COc1ccc(C(=O)c2sc3nc(-c4ccccc4OC)ccc3c2N)cc1OC`, for which the growth is 55.6%.

Regarding `COc1ccc(C(=O)c2sc3nc4c(cc3c2N)CCCC4)cc1OC`, the growth is 74%.

`Cc1ccc2c(NCCCN(C)C)c3c(C)nn(C)c3nc2c1`: the growth was 74.1%.

As to `Cc1ccc(NC(=O)c2sc3nc4c(cc3c2N)C(=O)CCC4)cc1C`, the growth is 28.1%.

For the compound `COc1c(C2CC(=O)Nc3c2cnn3Cc2ccco2)cc2c(c1OC)OCO2` (stereo not drawn), the growth is 30.4%.

In the case of `Cc1ccn2c(-c3csc(Nc4cccc(O)c4)n3)c(C)nc2c1`, the growth was 19.2%.

As to `NC(CC(=O)O)C(=O)OCc1ccccc1` (stereo not drawn), the growth was 101%.

Regarding `O=C1Nc2ccc(Br)cc2C12CC(c1ccccc1)=NN2` (stereo not drawn), the growth was 47%.

On to `Cc1cc(Nc2nc(N3CCNCC3)nc3ccccc23)n[nH]1`, for which the growth is 65.2%.

On to `CCc1ccccc1NC(=O)c1sc2nc3c(cc2c1N)C(=O)CCC3`, for which the growth is 22.6%.

As for `CCOC(=O)N1CCN(c2nc(Nc3cc(C)[nH]n3)c3ccccc3n2)CC1`, the growth was 29.6%.

Take `CN1CCCCC1CCN1c2ccccc2Sc2ccc(Cl)cc21` (stereo not drawn): the growth was 72.5%.

For the compound `COc1c(Cl)cc(Cl)cc1Cl`, the growth was 87.8%.

Turning to `Cc1cc(Nc2nc(N3CCOCC3)nc3ccccc23)n[nH]1`, the growth was 16.3%.

On to `COc1ccc(C2CC(=O)Nc3c2c(C)nn3-c2nc3ccccc3[nH]2)cc1` (stereo not drawn), for which the growth is 61.7%.

Regarding `COc1cc(-c2cc(-c3nc4ccc(Cl)cc4[nH]3)[nH]n2)cc(OC)c1OC`, the growth is 84.2%.

Turning to `Cc1noc(C)c1-c1cc(O)cc(C(O)c2ccccc2)c1` (stereo not drawn), the growth was 33.7%.

Regarding `COc1ccc(-c2nc(Nc3cc(C)[nH]n3)c3ccccc3n2)cc1`, the growth was 2.72% (active).

Consider `Cc1cc(Nc2nc(-c3cccnc3)nc3ccccc23)n[nH]1`, for which the growth was 5.1% (active).

Take `CC#Cc1nc2ccccc2c(=O)[nH]1`: the growth was 58.7%.

As to `O=C(Nc1ccc(F)cc1)Nc1ccc(CCO)cc1`, the growth was 106%.

With `COc1cc(C2C(C(=O)c3cccs3)=C(O)C(=O)N2CCN2CCOCC2)cc(OC)c1OC` (stereo not drawn), the growth is 112%.

For the compound `NCc1cn2cc(Cl)sc2n1`, the growth was 113%.

For `CCCCCCCCCCCCN1CCCC(C)C1` (stereo not drawn), the growth was 99.8%.

For the compound `O=c1c2cccc3c(Nc4ccccn4)ccc(c32)c2nc3ccccc3n12`, the growth is 111%.

For `Cc1ccc(S(=O)(=O)N(CCc2ccc(Cl)cc2)S(=O)(=O)c2ccc(C)cc2)cc1`, the growth is 103%.

For the compound `O=C(N/N=C/c1ccc(O)cc1O)c1cccnc1`, the growth is 71.6%.

Consider `CNC(=S)N/N=C/CSC/C=N/NC(=S)NC`, for which the growth is 107%.

`COc1ccc(-c2c(C)noc2-c2ccc(O)cc2O)cc1`: the growth is 106%.
